Results from PubChem BioAssay (NCATS).
Records with an inconclusive call do not appear. Calls of active or inactive are those of the source. The call rests on the fitted dose curve; in most records, active means well fitted cell-killing curve with a large enough effect; inconclusive means small, poorly fitted or top-dose-only effect; inactive means flat fitted curve, though single readings scatter.

Experiment: Cell Viability - LYMP2-025 (AID 976)
Conditions: LYMP2-025 lymphoblastoid cell viability; series mostly up to 92.2 µM
Source text: NIH Chemical Genomics Center [NCGC]
NIH Molecular Libraries Screening Centers Network [MLSCN]
National Institutes of Environmental Health Sciences [NIEHS]
National Toxicology Program [NTP]
We have developed a 1536-well cell-based assay for quantitative high throughput screening (qHTS) against a number of cell lines to determine in vitro cytotoxicity of small molecules. This particular assay uses a human lymphoblastoid cell line (LYMP2-025) purchased from Coriell Institute for Medical Research.
NCGC Assay Protocol Summary:
The CellTiter-Glo luminescent cell viability assay (Promega) is a homogeneous method to measure the number of viable cells in culture. The end point readout of this assay is based on quantitation of intracellular ATP, an indicator of metabolic activity, using the luciferase reaction. Luciferase catalyzes the oxidation of beetle Luciferin to oxyluciferin and light in the presence of ATP. The luminescent signal is proportional to amount of ATP present.
Using the CellTiter-Glo luminescent cell viability assay, the amount of cellular ATP was measured in the lymphoblastoid cell line with complete culture medium following compound treatment for 24 hours. The assay was performed in opaque white Kalypsys 1536-well plates. In the screen, tetraoctylammonium bromide was used as positive control. Library compounds were measured for their ability to cause acute toxicity in the cell line, as reflected by a decrease in intracellular ATP levels, in a concentration-dependent manner. […] AC50 values were determined from concentration-response data modeled with the standard Hill equation.
qHTS protocol for CellTiter Glo lymphoblastoid cellular assay
[Step] [Parameter] [Value] [Description]
1. Reagent; 5 uL; 2500 lymphoblastoid cells/well
2. Time; 5 hr; 37 C incubation
4. Controls; 23 nL; Tetraoctylammonium bromide 6.4pM to 92 uM
5. Time; 24 hr; 37 C incubation
6. Reagent; 5 uL; CellTiter Glo reagent
7. Time; 30 min; Room Temperature
8. Detection; Luminescence; Viewlux plate reader
Keywords: cell viability, cytotoxicity, lymphoblastoid cell line, luminescence, NTPHTS, NTPHTS_NCGC, NIEHS, DSSTox, MLSMR, MLSCN, NIH Roadmap, qHTS, NCGC
Potency means the concentration at half of the fitted maximal effect.

Compound	Potency
O=C(O)C1C(C(=O)O)C2(Cl)C(Cl)=C(Cl)C1(Cl)C2(Cl)Cl (stereo not given)	inactive
CC(=O)[O-].CC(=O)[O-].O.O.[Cd+2]	inactive
CC/C(=C(\c1ccccc1)c1ccc(OCCN(C)C)cc1)c1ccc(O)cc1	50.1 µM (active)
C#CCO	inactive
[CH3][Hg][Cl]	7.94 µM (active)
O=C(CCl)c1ccccc1	12.6 µM (active)
ClC1=C(Cl)C2(Cl)C3C(Cl)C(Cl)CC3C1(Cl)C2(Cl)Cl (stereo not given)	inactive
c1cc(OCC2CO2)cc(OCC2CO2)c1 (stereo not given)	50.1 µM (active)
c1ccc2cc3c(cc2c1)-c1cccc2cccc-3c12	inactive
Cc1ccccc1	inactive
C[C@@H]1CC[C@@]2(OC1)O[C@H]1[C@@H](O)[C@H]3[C@@H]4CC[C@H]5C[C@@H](O[C@@H]6O[C@H](CO)[C@H](O[C@@H]7O[C@H](CO)[C@@H](O)[C@H](O[C@@H]8OC[C@@H](O)[C@H](O)[C@H]8O)[C@H]7O[C@@H]7O[C@H](CO)[C@@H](O)[C@H](O[C@@H]8O[C@H](CO)[C@@H](O)[C@H](O)[C@H]8O)[C@H]7O)[C@H](O)[C@H]6O)[C@H](O)C[C@]5(C)[C@H]4CC[C@]3(C)[C@H]1[C@@H]2C	25.1 µM (active)
O=Nc1ccc(Nc2ccccc2)cc1	10 µM (active)
Nc1ccccc1C(=O)OCCc1ccccc1	inactive
OC(c1ccc(Cl)cc1)(c1ccc(Cl)cc1)C(Cl)(Cl)Cl	inactive
N#CC(Cl)Cl	39.8 µM (active)
CCCCCCCCn1sccc1=O	6.31 µM (active)
Clc1ccc(C(c2ccc(Cl)cc2)C(Cl)Cl)cc1	inactive
CN(C)c1ccc(N=O)cc1	2.51 µM (active)
O=[N+]([O-])c1cc(C(F)(F)F)cc([N+](=O)[O-])c1Cl	50.1 µM (active)
FC(F)(F)c1ccc(Cl)cc1	inactive
ClC1=C(Cl)C(Cl)(Cl)C(Cl)=C1Cl	10 µM (active)
Oc1c(Br)c(Br)c(Br)c(Br)c1Br	inactive
COP(=O)(OC)O/C(=C\Cl)c1cc(Cl)c(Cl)cc1Cl	inactive
O=[N+]([O-])C(Br)Br	20 µM (active)
N#CSCSC#N	10 µM (active)
